The values below come from article doi:10.1101/2024.03.05.583629.

Sequence of pT7_6His-AlfaTag-HOXD13 (P35453 263-343): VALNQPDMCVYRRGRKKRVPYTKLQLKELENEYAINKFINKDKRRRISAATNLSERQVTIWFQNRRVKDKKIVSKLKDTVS

The assay addresses pT7_6His-AlfaTag-HOXD13 (human, UniProt P35453 263-343). Nature of the assay: PADIT-seq. The settings on record: dsDNA, one strand shown.
Regarding “CTCGAGGATATCAAGATCTGGCCTCGGCCTTTTAGTCGGAACCTCTAGCTAGCCGACTCACTATAGGGATAATCGCCCTGAGCAAAGACC”, the binding signal is -0.369 ± 0.0988 log2FC. The value for “CTCGAGGATATCAAGATCTGGCCTCGGCGTTTTAAGGGGAACCTCTAGCTAGCCGACTCACTATAGGGATAATCGCCCTGAGCAAAGACC” was 1.67 ± 0.0925 log2FC; that for “CTCGAGGATATCAAGATCTGGCCTCGGCCACCTAAAAGGAACCTCTAGCTAGCCGACTCACTATAGGGATAATCGCCCTGAGCAAAGACC” was -0.327 ± 0.133 log2FC; that for “CTCGAGGATATCAAGATCTGGCCTCGGCCCCTGGGCGGGAACCTCTAGCTAGCCGACTCACTATAGGGATAATCGCCCTGAGCAAAGACC” was -0.981 ± 0.122 log2FC. The value for “CTCGAGGATATCAAGATCTGGCCTCGGCGTTTTATGGGGAACCTCTAGCTAGCCGACTCACTATAGGGATAATCGCCCTGAGCAAAGACC” was 3.21 ± 0.0773 log2FC. The value for “CTCGAGGATATCAAGATCTGGCCTCGGCAATTTAAAAGGAACCTCTAGCTAGCCGACTCACTATAGGGATAATCGCCCTGAGCAAAGACC” was 2.32 ± 0.0729 log2FC; that for “CTCGAGGATATCAAGATCTGGCCTCGGCGTTTTAACCGGAACCTCTAGCTAGCCGACTCACTATAGGGATAATCGCCCTGAGCAAAGACC” was -0.0101 ± 0.0939 log2FC; that for “CTCGAGGATATCAAGATCTGGCCTCGGCGCGTTTGCGGGAACCTCTAGCTAGCCGACTCACTATAGGGATAATCGCCCTGAGCAAAGACC” was -0.387 ± 0.156 log2FC. The sequence “CTCGAGGATATCAAGATCTGGCCTCGGCTTTTTACTTGGAACCTCTAGCTAGCCGACTCACTATAGGGATAATCGCCCTGAGCAAAGACC” registered a binding signal of 1.32 ± 0.0895 log2FC. To “CTCGAGGATATCAAGATCTGGCCTCGGCGCGTGGCCGGGAACCTCTAGCTAGCCGACTCACTATAGGGATAATCGCCCTGAGCAAAGACC” belongs -1.04 ± 0.14 log2FC; to “CTCGAGGATATCAAGATCTGGCCTCGGCCCGCCACGCGGAACCTCTAGCTAGCCGACTCACTATAGGGATAATCGCCCTGAGCAAAGACC”, -1.05 ± 0.125 log2FC. To “CTCGAGGATATCAAGATCTGGCCTCGGCATTTTATCCGGAACCTCTAGCTAGCCGACTCACTATAGGGATAATCGCCCTGAGCAAAGACC” belongs 1.17 ± 0.0736 log2FC; to “CTCGAGGATATCAAGATCTGGCCTCGGCCTTTTAGTAGGAACCTCTAGCTAGCCGACTCACTATAGGGATAATCGCCCTGAGCAAAGACC”, 1.19 ± 0.0808 log2FC.
